An excerpt weighted towards active compounds, which were near 3.5% of everything screened.
TRb SRC2 PPI: qHTS for Inhibitors of the Interaction of Thyroid Hormone Receptor and Steroid Receptor Coregulator 2. hit rate 0.065% among 280,000. Thyroid hormone receptor beta (Homo sapiens), P10828. TRbeta-SRC2 peptide binding, fluorescence polarization; receptor liganded with 1 µM T3. Potency, µM (series often up to 106 µM), for the others: at the highest dose activity change, negative = inhibition, actives largely listed as inhibitors;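 also: plate controls were bound peptide for no effect and peptide without receptor for full effect; nearly all actives have a fitted effect of over 50% in size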
Target sequence (P10828 whole entry, looked up): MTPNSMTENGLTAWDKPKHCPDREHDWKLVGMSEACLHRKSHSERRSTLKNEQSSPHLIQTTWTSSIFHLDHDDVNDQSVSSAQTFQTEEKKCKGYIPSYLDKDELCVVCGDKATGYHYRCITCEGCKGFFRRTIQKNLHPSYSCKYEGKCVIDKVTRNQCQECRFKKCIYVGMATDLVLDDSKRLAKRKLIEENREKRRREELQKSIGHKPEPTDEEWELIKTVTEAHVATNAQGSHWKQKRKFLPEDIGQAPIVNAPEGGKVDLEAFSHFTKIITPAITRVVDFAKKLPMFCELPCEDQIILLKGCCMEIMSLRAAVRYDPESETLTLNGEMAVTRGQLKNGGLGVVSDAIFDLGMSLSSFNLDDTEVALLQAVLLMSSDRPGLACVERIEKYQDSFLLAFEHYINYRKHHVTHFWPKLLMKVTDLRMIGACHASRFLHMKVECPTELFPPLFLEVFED
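Human TRb LBD (0.6 uM) plus Texas Red-labeled SRC2 peptide (20 nM), 1uM T3, 5% DMSO, 5 hr at ambient temperature. Decreased polarization (555/632 nm) flags inhibition; data normalized to free and bound peptide controls.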
KDM4E inh: qHTS Assay for Inhibitors of Human Jumonji Domain Containing 2E (JMJD2E) | Lysine-specific demethylase 4E (Homo sapiens), B2RXH2 | JMJD2E catalytic domain, FDH-coupled NADH fluorescence (FDH is formaldehyde dehydrogenase) | Potency, µM (highest dose often 57.1 µM), for inactives: at the highest dose activity change, negative = inhibition, most hits filed as inhibitors | hit rate 1.6% among 230,000; active = well fitted inhibition curve with a large enough effect, not every such curve was filed as active; inconclusive = small, poorly fitted or top-dose-only effect, or another doubt; inactive = no such curve, though single readings can be large or run the other way;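 also: 0% = wells with enzyme and -100% = buffer wells without enzyme; nearly all actives have a fitted effect of over 50% in size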
Tau fibril ThT: qHTS for Inhibitors of Tau Fibril Formation, Thioflavin T Binding; Microtubule-associated protein tau (Homo sapiens), P10636; hit rate 2.1% among 270,000; AID 1460, 2008; recombinant tau K18 P301L, heparin-induced fibrillization, ThT fluorescence; Potency, µM (highest dose often 57.4 µM), for inactives: top-dose activity, negative = inhibition, hits mostly inhibitors; also: nearly all actives have a fitted effect of over 55% in size
Target sequence (P10636 561-689 P618L limits assumed): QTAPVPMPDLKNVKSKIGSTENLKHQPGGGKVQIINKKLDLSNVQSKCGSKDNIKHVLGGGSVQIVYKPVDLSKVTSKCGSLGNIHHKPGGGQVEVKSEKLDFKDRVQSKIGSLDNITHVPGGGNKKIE
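In this qHTS, human K18 P301L tau is incubated with compound and heparin for 6 hr at 37 C, and Thioflavin T fluorescence then reports fibril load.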
TR SRC2 fluor cs: Total Fluorescence Counterscreen for Inhibitors of the Interaction of Thyroid Hormone Receptor and Steroid Receptor Coregulator 2; TRb/SRC2 Texas Red total fluorescence interference; Potency, µM (doses to about 106 µM), inactives show at the top dose fluorescence change, negative = quenching; hit rate 0.29% among 280,000; active = well fitted curve in either direction with a large enough effect; inconclusive = small, poorly fitted or top-dose-only effect
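Human TRb ligand-binding domain at 0.6 uM with 20 nM Texas Red SRC2 peptide in Tris buffer containing 1 uM T3 and 5% DMSO, incubated with compound 5 h at ambient temperature. Total fluorescence (555/632 nm) calculated as parallel + 2 × perpendicular.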
Tau fluor counter: Counterscreen qHTS for Inhibitors of Tau Fibril Formation, Fluorescence Polarization; Potency, µM (highest dose often 57.7 µM), for inactives: at the highest dose activity change, negative = decrease; AID 1463, 2008; hit rate 0.93% among 280,000; tau K18 P301L (four-repeat tau fragment) Alexa594 fluorescence, heparin fibrillization; also: nearly all actives have a fitted effect of over 55% in size
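Human K18 P301L tau (15 uM unlabeled plus 0.24 uM Alexa 594-labeled, final) in 100 mM sodium acetate pH 7 was mixed with compound and 20 uM heparin and incubated 6 hr at 37 C.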
Tau FP inhib: qHTS for Inhibitors of Tau Fibril Formation, Fluorescence Polarization; Microtubule-associated protein tau (Homo sapiens), P10636; K18 P301L tau heparin fibrillization, Alexa594 FP, 6 h; Potency, µM (doses to about 57.7 µM), for the others: at the highest dose activity, negative = inhibition, most hits filed as inhibitors; hit rate 0.39% among 280,000; also: nearly all actives have a fitted effect of over 55% in size
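Steps: dispense K18 P301L tau (15 uM plus 0.24 uM Alexa 594 tracer, final) in pH 7 sodium acetate; add compound; add heparin (20 uM final); incubate 6 hr, 37 C; add ThT (30 uM final); after 1 hr ambient, read FP.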
Numbers without * were called inactive; ? = inconclusive; · = no result shown; [ ] = another dose, or the depositor's remark. Unless noted, calls follow the shape of the dose curve; as a rule, active = well fitted curve in the direction sought with a large enough effect; inconclusive = small, poorly fitted or top-dose-only effect, or another doubt; inactive = no such curve, though single readings can be large; an effect the other way counts as inactive or inconclusive. Unless noted, % is scaled to controls: 0 for no effect and ±100 for the full control effect; potency is read from the fitted curve at half-maximal effect.

SMILES	TRb SRC2 PPI	KDM4E inh	Tau fibril ThT	TR SRC2 fluor cs	Tau fluor counter	Tau FP inhib
COc1ccc(-n2c(=S)[nH]c3cc(C(=O)Nc4cc(OC)c(OC)c(OC)c4)ccc3c2=O)c(OC)c1	9.1%	0.4%	-9.8%	-3.8%	?	-8.2%
COc1ccc(-c2cn[nH]c2-c2ccc(OCc3ccccc3)cc2O)cc1OC	8.7%	9.0%	-3.0%	4.8%	3.16µM*[quencher]	?
CCOC(=O)c1c(C)[nH]c(C(=O)CSc2ccccc2)c1C	-14.7%	-4.9%	-1.9%	1.0%	3.5%	4.0%
O=C(N/N=C/c1ccccc1C(F)(F)F)c1ccc(O)cc1	3.5%	-3.6%	?	-3.1%	-12.0%	2.0%
CC1=NN(c2nc(-c3ccc(F)cc3)cs2)C(=O)C1	0.8%	-0.8%	?	-3.8%	-24.6%	10.8%
Fc1ccc(CSc2nc3ccccc3[nH]2)c2ccccc12	0.9%	-1.4%	-23.3%	-1.8%	?	25.1µM*
CN1CCc2nc3sc(C(=O)Nc4cccc(C#N)c4)c(N)c3cc2C1	-3.7%	·	12.6µM*	4.9%	?	3.2%
CC(=O)N(C(C)=O)n1c(/C=C/c2cccc([N+](=O)[O-])c2)nc2ccccc2c1=O	0.8%	-1.9%	1.4%	-2.0%	-3.0%[2.34 µM]	-6.5%[2.34 µM]
O=C(CCCN1C(=O)c2cccc3cccc(c23)C1=O)N1CCN(c2ccccn2)CC1	-0.5%	-4.5%	?	1.3%	4.3%	5.5%
CCN=c1scc(C)n1/N=C/c1cc(Br)c(O)c(Br)c1	2.9%	?	?	-12.5%	?	15.0%
CCN(CC)c1ccc(NC(=O)Nc2cccc(C(C)=O)c2)cc1	-3.5%	3.0%	?	0.8%	17.8µM*[quencher]	13.3%
O=S(=O)(c1ccc(NC(=S)Nc2ccccc2)cc1)N1CCOCC1	4.3%	-19.7%	-2.2%	-1.2%	-5.2%	-4.6%
O=C1/C(=N\S(=O)(=O)c2cccs2)C([n+]2ccc(CCCc3ccccc3)cc2)=C([O-])c2ccccc21	0.9%	1.5%	2.82µM*	-5.7%	?	3.3%
N#CC(C#N)=Cc1cc2ccccc2nc1N1CCOCC1	0.7%	2.4%	?	2.7%	-7.8%	-13.2%
O=C(N/N=C\c1ccc([N+](=O)[O-])s1)c1cncc(Br)c1	2.4%	-16.1%	14.1µM*	4.0%	?	12.5%
COc1ccc(C(C)C)cc1S(=O)(=O)NCCc1c(C)[nH]c2ccc(C)cc12	-3.0%	·	?	5.1%	10µM*[quencher]	?
COc1ccc(CCN2C(=O)CC(NNc3ccc([N+](=O)[O-])cc3)C2=O)cc1OC (stereo unspecified)	8.3%	?	11.2µM*	0.4%	?	-7.2%
COc1ccc(-c2cn3c(n2)sc2cc(C(=O)Nc4cccc(OC)c4)ccc23)cc1	-3.4%	·	-5.8%	-16.8%	-4.8%	3.3%
Cc1cc(/C=N/Nc2nc(N3CCOCC3)nc(N3CCOCC3)n2)c(C)n1-c1ccccc1	-6.9%	35.5µM*	?	-0.6%	-18.5%	-9.3%
O=C(/C=C/Nc1cccc([N+](=O)[O-])c1)c1cccs1	-1.8%	-5.5%	4.47µM*	-4.9%	?	3.2%
O=C(CSc1nnc(-c2cccnc2)s1)Nc1ccnc2ccccc12	2.8%	-1.1%	?	-4.6%	-11.3%	-10.5%
CCN1CCN(c2cc(C)c3cc(NC(=O)c4cc(OC)cc(OC)c4)ccc3n2)CC1	-3.6%	-5.4%	?	-1.6%	15.8µM*[quencher]	9.9%
COc1ccnc(Nc2cccc(C)c2)c1C#N	1.3%	-7.4%	-2.9%	-1.0%	-9.1%	-4.1%
COc1cc(OC)cc(C(=O)N2CC(=O)Nc3ccc(Cl)cc3C2c2ccccc2)c1 (stereo unspecified)	9.2%	·	-5.2%	-0.5%	-13.0%	-14.6%
CCOC(=O)c1c(C)[nH]c(N=Nc2ccccc2C)c1C	10.7%	0.5%	5.01µM*	-0.4%	?	5.0%
SMILES	TRb SRC2 PPI	KDM4E inh	Tau fibril ThT	TR SRC2 fluor cs	Tau fluor counter	Tau FP inhib
CC12CN(C(=O)c3ccc(Cl)cc3)C3(C#N)CC1CCC23C (stereo unspecified)	3.9%	1.6%	-3.7%	0.9%	-5.1%	-2.7%
CCOC(=O)c1ccc(NC(=O)c2cn(-c3ccccc3)nc2-c2ccc(OC)c(OC)c2)cc1	9.3%	·	?	3.2%	?	10µM*
CSc1nc(N(CCO)CCO)c2sc3nc(-c4ccco4)c4c(c3c2n1)CCC4	-1.4%	7.3%	25.1µM*	-7.5%	?	?
O=C1C(C2=C(O)c3ccccc3C2=O)=Nc2ccccc21	·	?	7.08µM*	·	?	?
COC(=O)c1ccc(Cl)cc1NC(=O)N1CCCn2nc(C)cc21	6.5%	·	-5.9%	-0.5%	-14.7%	-3.6%
O=C(NCCn1cc(SCc2ccc(F)cc2)c2ccccc21)c1ccccc1F	-1.1%	-19.9%	?	-0.8%	?	-1.7%
O=C(CCc1ccccc1)NCC(=O)N/N=C/c1ccc(O)cc1O	1.3%	6.31µM*	-22.7%	-1.4%	-22.3%	1.1%
COc1cc2oc(-c3ccccc3)cc(=O)c2cc1OC	-1.8%	?	-14.9%	-0.8%	-17.9%	-9.1%
N#CN(CC(N)=O)c1nc(N2CCCCC2)nc(N2CCCCC2)n1	-9.7%	-2.3%	0.3%	-1.0%	-0.7%	-6.4%
COc1ccc2cc(/C=C3\SC(=S)NC3=O)c(N3CCOCC3)nc2c1	6.8%	-6.6%	15.8µM*	-6.0%	-23.9%	3.9%
O=C1/C(=C/c2cccs2)COc2ccccc21	-2.1%	3.3%	?	-0.9%	-3.6%	9.0%
Cc1nc2cc(NC(=O)N(C)c3ccc4ccccc4c3)ccc2o1	0.6%	?	?	-5.6%	-19.8%	-11.2%
O=C(O)c1cccc(-n2cccc2/C=C2/NC(=O)N(c3ccc(Cl)cc3)C2=O)c1	?	?	-19.5%	17.8µM*[quencher]	-11.8%	-12.0%
COc1ccc(OC)c(-c2cc(C(=O)Nc3cc(C)n(Cc4ccc(Cl)cc4)n3)no2)c1	-10.3%	?	-0.9%	0.5%	-20.9%	-10.5%

Assay outcomes: PubChem BioAssay, National Center for Advancing Translational Sciences (NCATS)
